Data reported in PubChem BioAssay AID504467 (National Center for Advancing Translational Sciences (NCATS), 2011).
Out of some 330,000 compounds screened, about 7,700 (2.3%) were called active. Not shown: some 26% with an inconclusive outcome. The entries come from a sample that favours actives as a whole. Values without a mark were called inactive. Calls come from the whole dose curve; as a rule, active = well fitted inhibition curve with a large enough effect; inconclusive = small, poorly fitted or top-dose-only effect, or effect the other way; inactive = flat fitted curve, though single readings scatter.

experiment: qHTS screen for small molecules that inhibit ELG1-dependent DNA repair in human embryonic kidney (HEK293T) cells expressing luciferase-tagged ELG1; conditions: HEK293T ELG1-luciferase reporter, luminescence, 16 h, DNA damage induced by 5-fluorouridine; series mostly up to 46.1 µM; activity change, negative = inhibition: at the top concentration; note: nearly all actives have a fitted effect of over 55% in size
Procedure, shortened: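 5-Fluorouridine DNA damage + compound/DMSO, 2,000 cells/well, 16 h, 37 °C/5% CO2. ONE-Glo, 30 min RT, luminescence. Readout = decrease in reporter signal.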
% is set by controls: 0 for no effect and ±100 for the full control effect; potency is the fitted concentration of half-maximal effect.

| Compound | activity change, negative = inhibition | Potency |
| --- | --- | --- |
| Cc1ccc(-c2cc(C(=O)Nc3nn[nH]n3)c3ccccc3n2)c(C)c1 | 14.1% |  |
| Oc1ccc(N=Cc2c(O)ccc3ccccc23)cc1 |  | inactive |
| CSc1nc(C)cc(SC(C(C)=O)C(=O)Nc2ccccc2)n1 (configuration not stated) | 4.04% |  |
| Cc1cc(C)cc(OCC(=O)Nc2ccc(N3CCOCC3)cc2N2CCOCC2)c1 |  | 16.4 µM (active) |
| CCn1c(C(O)c2cc(OC)ccc2OC)nc2ccccc21 (configuration not stated) | -22% |  |
| CC(=O)NC12CC3CC(C1)CC(C(=O)N1CCN(S(=O)(=O)c4cccs4)CC1)(C3)C2 | -2.67% |  |
| COc1ccc(C(=O)C2CCCN(S(=O)(=O)c3cccc(C)c3)C2)c(C)c1 (configuration not stated) | -11.6% |  |
| CC(C)c1ccc(S(=O)(=O)N2CCN(C(C)C(=O)NC3CCCC3)CC2)cc1 (configuration not stated) | 0.179% |  |
| Cc1ccnc(N2CCCC(C(=O)Nc3cc(F)ccc3C)C2)n1 (configuration not stated) | -12.3% |  |
| COc1cc(C(=O)NCc2ccncc2)cc(Br)c1OCc1ccccc1 |  | 14.6 µM (active) |
| Cc1ccc(-n2c(SCC(=O)NCCC3=CCCCC3)nc3n[nH]c(C)c3c2=N)cc1Cl | 3.77% |  |
| CSc1ncccc1C(=O)NCC(c1ccco1)N1CCCCC1 (configuration not stated) | 13.9% |  |
| CCn1c(O)c(N=NC(=O)c2cccc(S(=O)(=O)N3CCCCC3)c2)c2ccccc21 |  | 23.1 µM (active) |
| O=C(c1ccccc1)N1CCN(C(=O)c2cc3nc(-c4ccccc4)cc(C(F)(F)F)n3n2)CC1 |  | 7.3 µM (active) |
| Cc1ccc(C(=O)NCCNC(=O)c2cnccn2)cc1 | -0.272% |  |
| CC(C)(C)c1cc(C(=O)N/N=C/c2ccc([N+](=O)[O-])s2)n[nH]1 |  | 5.17 µM (active) |
| Cc1ccccc1SCC(=O)OCC(=O)N1CC(=O)Nc2ccccc21 | 0% |  |
| Cn1c(Cc2cccc3ccccc23)nnc1SCC(=O)N1CCN(c2cccc(Cl)c2)CC1 |  | 18.4 µM (active) |
| CN1/C(=C\C(=O)c2cccnc2Cl)C(C)(C)c2ccccc21 | 11.6% |  |
| O=S1(=O)CCC(NC(=S)SCc2ccccc2Br)C1 (configuration not stated) | 15.4% |  |
| CCc1ccc(NC(=O)Cn2nnc(C(=O)NCc3ccc(OC)cc3)c2N)cc1 | 17.6% |  |
| O=C(Cc1ccc([N+](=O)[O-])cc1)Nc1ccc(C(=O)N2CCOCC2)cc1 | -15% |  |
| Cc1cc(-c2ccccc2)n2nc(C)c(-c3ccccc3)c2n1 | 29.7% |  |
| COc1ccc(NS(=O)(=O)c2ccc(C)c(C(=O)N(C)Cc3ccc(OC)cc3OC)c2)cc1 | -22.6% |  |
| CN(C(=O)COc1ccccc1)c1nnc(-c2ccncc2)s1 | 7.66% |  |

| Compound | activity change, negative = inhibition | Potency |
| --- | --- | --- |
| CCN(C(=O)COC(=O)Cc1c(F)cccc1Cl)c1c(N)n(Cc2ccccc2)c(=O)[nH]c1=O | 2.59% |  |
| O=C(CN1CCN(c2cccc(Cl)c2)CC1)Nc1ccc(S(=O)(=O)N2CCOCC2)cc1 |  | 18.3 µM (active) |
| COc1ccccc1C(=O)NCCn1cc(SCC(=O)NCc2ccco2)c2ccccc21 |  | 25.9 µM (active) |
| CN(c1ccccc1)S(=O)(=O)c1ccc(Cl)c(C(=O)OCC(N)=O)c1 | -2.61% |  |
| CC(C)N(C(=O)CN1CCN(S(=O)(=O)c2ccc(Br)s2)CC1)C(C)C | -6.18% |  |
| CCC(C)n1c(-c2cc(OC)c(OC)c(OC)c2)nc2nc3ccccc3nc21 (configuration not stated) |  | 14.6 µM (active) |
| CCc1nn(CCCC(=O)Nc2ccc(C)cc2C)c(=O)c2cc3occc3n12 | 2.59% |  |
| Cc1nn(-c2ccccc2)c2c1c(C)c(CCC(=O)NCC1CCCO1)c(=O)n2C (configuration not stated) | -27.6% |  |
| Cc1ccc(Cl)c(OCC(=O)N(C)CC(=O)Nc2ccc(N3CCOCC3)cc2)c1 | -12.8% |  |
| Cc1ccc(C(=O)OCC(=O)N2CCCCCC2)cc1S(=O)(=O)N1CCOCC1 | 6.02% |  |
| CCN(CC)CCN1C(=O)C2C(C(=O)Nc3ccc(Br)cc3)C3C=CC2(O3)C1C(=O)NC1CCCCC1 (configuration not stated) | 24.9% |  |
| CN1CCC(N(C)S(=O)(=O)c2ccc(NC(=O)c3cccc(C#N)c3)cc2)CC1 | 0.329% |  |
| CN(CC(=O)Nc1ccc(F)cc1)CC(=O)N1CCCCC1 | -11.1% |  |
| CCC(CO)Oc1cc(NC(=O)c2cccc3ccccc23)c2ncn(C(C)C)c2c1 (configuration not stated) |  | 14.6 µM (active) |
| CC(=O)Nc1ccc(N2CCOCC2)c(C(=O)Nc2cccc(C)c2)c1 | 0.105% |  |
| COc1ccc(S(=O)(=O)N2CCOCC2)cc1C(=O)NC1CCCCC1 | 11.1% |  |
| O=C(CN1C(=O)c2cccc3cccc(c23)C1=O)N1CCCCC1 | -4.51% |  |
| Cc1cccc2cc(CN(C(=O)c3cccs3)c3ccccc3)c(=O)[nH]c12 | -1.66% |  |
| COc1ccc(-c2nc(CS(=O)(=O)CC(=O)NCc3cccc(Br)c3)c(C)o2)cc1 | -4.23% |  |
| O=C(c1ccc2nc(N3CCOCC3)sc2c1)N1CCN(c2ccc(Cl)cc2)CC1 | -4.91% |  |
| CCCCN(C(=O)C1CCC1)c1c(N)n(Cc2ccccc2)c(=O)[nH]c1=O | 9.17% |  |
| Cc1nc2ccc(NC(=O)C3CCCCC3)cc2s1 | 11.8% |  |
| COc1ccc(S(=O)(=O)Nc2ccc(S(=O)(=O)N3CCCCC3)cc2)cc1OC | 0.651% |  |
| CC1(C)CC(=O)C=C(c2cccc3c2Oc2ccccc2S3)C1 | 13% |  |
| Clc1ccc2nc(-c3ccccc3)nc(C(Cl)Cl)c2c1 |  | 2.31 µM (active) |

| Compound | activity change, negative = inhibition | Potency |
| --- | --- | --- |
| COC(=O)c1c(NC(=O)COC(=O)[C@@H](NS(=O)(=O)c2ccccc2)C(C)C)sc2c1CCC2 |  | 25.9 µM (active) |
| CCCCN(CCCC)CCCNC(=O)CN1C(=O)COc2ccc(S(=O)(=O)N3CCC(C)CC3)cc21 | 11.5% |  |
| O=C(Nc1ccccc1N1CCCC1)c1ccc(F)c(S(=O)(=O)N2CCOCC2)c1 | 6.03% |  |
| O=C(COc1ccc(F)cc1Br)NCC1COc2ccccc2O1 (configuration not stated) | -0.0293% |  |
| O=C(c1cc(=O)c2ccccc2o1)N1CCN(c2ccccc2)CC1 | -2.94% |  |
| Cc1ccc(S(=O)(=O)N2CCOCC2)cc1NC(=O)CSc1nnc(N)s1 | -8.75% |  |
| CCOc1ncccc1C(=O)OCC(=O)c1c[nH]c2ccccc12 | 8.6% |  |
| CCCn1c(CCNc2nc(-c3ccc(OC)cc3)cs2)nc2ccccc21 | -26% |  |
| Cc1oc2c(c1C(=O)N1CCOCC1)C(=O)c1ccccc1C2=O |  | 4.61 µM (active) |
| COc1cccc2cc(C(=O)NCc3ccc(C)cc3)c(=N)oc12 | 12.2% |  |
| C=CCn1c(SCC(=O)NCc2ccccc2)nnc1-c1cc(Br)ccc1O |  | 13 µM (active) |
| CCc1ccc(NC(=O)CSc2nc3ccccc3c(=O)n2CCN2CCOCC2)cc1 |  | 23.1 µM (active) |
| CNS(=O)(=O)c1ccc(C(=O)NCC(=O)NCCc2ccc3c(c2)OCCO3)cc1 | 19.4% |  |
| Cc1cccc(CSc2nc3c(c(=O)n2C)SCC3)c1 |  | 14.6 µM (active) |
| COc1ccc(C2=NS(=O)(=O)N(C)C(C(=O)N(C)Cc3ccccc3)=C2)cc1 | -10.3% |  |
| O=C(Nc1ccccc1F)c1ccc(S(=O)(=O)N2CCCCCC2)cc1 | -0.132% |  |
| CS(=O)(=O)N1CCN(C(=O)c2cc3ccccc3oc2=O)CC1 | 9.01% |  |
| O=C(CCCC(=O)N1CCN(c2cccc(Cl)c2)CC1)c1ccccc1 | 5.86% |  |
| O=C(COC(=O)c1ccco1)Nc1ccc(Cl)cn1 | 23.5% |  |
| O=C(Nc1ccc(-c2csc(Nc3cccc(C(F)(F)F)c3)n2)cc1)c1cccc(C(F)(F)F)c1 |  | 10.3 µM (active) |
| COc1ccc(CCNC(=S)N2CCN(S(=O)(=O)c3ccc(F)cc3)CC2)cc1 | 15.3% |  |
| COCCN(CC(=O)Nc1ccccc1C)S(=O)(=O)c1ccc(S(=O)(=O)N2CCCC2)cc1 | -26.1% |  |
| CCN(CC(=O)NCc1cccs1)S(=O)(=O)c1ccc(NC(C)=O)cc1 | 8.48% |  |
| COc1ccc(C)cc1NC(=O)CSc1cccc[n+]1[O-] | 0% |  |
| O=C(c1cc2cc(F)ccc2[nH]1)N1CCN(c2ccc(F)cc2)CC1 | -2.05% |  |

| Compound | activity change, negative = inhibition | Potency |
| --- | --- | --- |
| CC(=O)N1c2ccc(S(=O)(=O)N3CCCC(C(=O)NCc4ccc(Cl)cc4)C3)cc2CC1C (configuration not stated) | -15.6% |  |
| O=C(NCc1ccccc1CN1CCCC1)c1cccc(S(=O)(=O)Nc2ccc(F)cc2)c1 | 2.84% |  |
| CN1CCN(S(=O)(=O)c2ccc(Nc3ccc(F)cc3)nc2)CC1 | 0.234% |  |
| CN(CC(=O)Nc1ccc(Cl)cc1)CC(=O)Nc1cccc2ccccc12 | 1.03% |  |
| Cc1cccc(N2CC(C(=O)Nc3ccccc3N3CCCC3)CC2=O)c1C (configuration not stated) | -3.99% |  |
| O=S(=O)(Nc1cccc(-n2cnnn2)c1)c1cnc(Cl)c(Cl)c1 | 1.57% |  |
| CC1CN(S(=O)(=O)c2ccc(C(=O)NN3CCN(C)CC3)cc2)CC(C)O1 (configuration not stated) | 8.64% |  |
| CC(=O)N1c2ccc(S(=O)(=O)N3CCC(C(=O)NC4CCCC(C)C4C)CC3)cc2CC1C (configuration not stated) | 0% |  |
| CC[C@]12c3[nH]c4cc(CCC(=O)N(C)C)ccc4c3CCN1C(=O)[C@@H](CC(=O)NCCCn1ccnc1)C[C@@H]2C(=O)N1CCN(C(=O)C2CC2)CC1 | 20.4% |  |
| Cc1cc2oc(=O)cc(CN3CCN(S(=O)(=O)c4cccs4)CC3)c2cc1C(C)C |  | 2.31 µM (active) |
| COc1ccc(S(=O)(=O)N2CCOCC2)cc1NC(=O)CSc1nnc(NC2CC2)s1 | 12.9% |  |
| O=C(c1cccc(F)c1)N1CCN(c2ccc([N+](=O)[O-])c(N3CCCCC3)c2)CC1 | -15.8% |  |
| COc1cc(Cl)c(C)cc1NC(=O)CSc1nnc(CN2CCCC2)o1 | -3.12% |  |
| O=C1NC(Cc2ccc(O)cc2)c2nc3ccc(Cl)cc3c(=O)n2-c2ccccc21 (configuration not stated) | -0.185% |  |
| Cc1ccc([C@@H]2CC=C(C(=O)O)[C@H](c3cccc(Cl)c3)N2S(=O)(=O)c2ccc(C)cc2)cc1 | 10.9% |  |
| FC(F)(F)c1nc(-c2ccccc2)ncc1-c1nnnn1-c1ccccc1 |  | 20.6 µM (active) |
| COc1ccc(CCN2C(=O)C(C)=C(C)C2=O)cc1OC | 6.36% |  |
| CCOC(=O)N1CCN(C(=O)Cn2cnc3ccccc3c2=O)CC1 | 2.4% |  |
| C=CC[C@@H](CC(=O)N[C@@H](CO)Cc1ccccc1)C(=O)N[C@H](COC(=O)[C@H](CC=C)CC(=O)OC(C)(C)C)Cc1ccccc1 | 18.7% |  |
| Cc1ccc(-c2cc(C(=O)NC3CCN(Cc4ccccc4)CC3)c3ccccc3n2)cc1 | 11.4% |  |
| CCc1cc2c(NC(Cc3ccccc3)C(=O)O)ncnc2s1 (configuration not stated) | 2.07% |  |
| N#CC1=C(N)Oc2c(ccc3cccnc23)C1c1ccncc1 (configuration not stated) |  | 9.2 µM (active) |
